Screening data (PubChem)
CBX7 inh: inhibitors of human CBX7 binding to H3K27me3 peptide. AlphaScreen His6-CBX7 / biotin-H3K27me3 peptide binding; active compounds read low. normalised signal (fraction of DMSO) (concentration not given with the values). 66,000 compounds, 1.1% hits. AID 1224903; in the data active = normalised signal below about 0.5
Target sequence (O95931 whole entry, looked up): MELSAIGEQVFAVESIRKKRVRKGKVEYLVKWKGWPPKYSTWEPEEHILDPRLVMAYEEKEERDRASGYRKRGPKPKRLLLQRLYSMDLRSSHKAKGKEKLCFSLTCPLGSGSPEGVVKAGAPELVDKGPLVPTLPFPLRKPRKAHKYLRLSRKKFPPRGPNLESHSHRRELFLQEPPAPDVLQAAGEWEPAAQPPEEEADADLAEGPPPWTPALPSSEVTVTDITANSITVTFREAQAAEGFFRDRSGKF
Active calls of the source: *. Many of the other results were omitted from the sample, so hits are more common in it than they were.

Results for CCCc1cc(-c2[nH]ncc2-c2ccc3c(c2)OCCCO3)c(O)cc1OC ?
CBX7 inh: 0.47*

How did CCCCOc1ccc(C(C)NC(=O)CN2CCN(Cc3ccc(Cl)cc3)C2=O)cc1 (stereo not given) do in these assays?
CBX7 inh: 1

What do the screens show for `CCOC(=O)c1cnc2ccccc2c1Nc1ccc(C)cc1`?
CBX7 inh: 0.99

Results for CCOC(=O)c1cnc2ccc(OCC)cc2c1Nc1ccc(OCC)cc1 ?
CBX7 inh: 1.1

What do the screens show for `O=C(Nc1ccccc1F)c1cnc2ccccn2c1=O`?
CBX7 inh: 1

How did CCCN(CCC)S(=O)(=O)c1ccc(C(=O)Nc2nnc(-c3cccs3)o2)cc1 do in these assays?
CBX7 inh: 0.93

Results for COc1ccc(OC)c(NC(=O)CSc2nccn2-c2ccc(F)cc2)c1 ?
CBX7 inh: 0.48*

Results for O=C(NCCc1c[nH]c2ccccc12)c1cc2c(s1)-c1ccccc1OC2 ?
CBX7 inh: 0.76

What do the screens show for `O=C(O)c1ccc(-c2nc(-c3ccc(-c4ccccc4)cc3)c(-c3ccc(-c4ccccc4)cc3)[nH]2)cc1`?
CBX7 inh: 0.54

What do the screens show for `COc1cc2c(cc1OC)C(C(=O)Nc1ccc(F)cc1Cl)C(c1ccccc1F)N(C)C2=O` (stereo not given)?
CBX7 inh: 0.87

What do the screens show for `COc1ccc(-c2nc(S(=O)(=O)c3ccc(Cl)cc3)c(N3CCCCC3)o2)cc1`?
CBX7 inh: 0.91

How did CCCCOc1ccc(C2C(N3C(=O)c4ccccc4C3=O)C(=O)N2c2ccc(Cl)cc2)cc1 (stereo not given) do in these assays?
CBX7 inh: 0.92

Results for COc1ccc(N2Cc3cccc(C(=O)Nc4ccccc4OC)c3C2=O)cc1 ?
CBX7 inh: 0.96

What do the screens show for `O=C(CC(Sc1cccc2cccnc12)c1ccc(OC(F)F)cc1)c1ccco1` (stereo not given)?
CBX7 inh: 0.0051*

What do the screens show for `Cc1ccc(Nc2nc(-c3ccc(C)c(C)c3)cs2)cc1`?
CBX7 inh: 0.45*

How did COc1cc(C2C(N3C(=O)c4ccccc4C3=O)C(=O)N2c2ccc(Cl)cc2)cc(OC)c1OC (stereo not given) do in these assays?
CBX7 inh: 0.79

What do the screens show for `Cc1cccc(C)c1Nc1c(-c2ccsc2)nc2ncccn12`?
CBX7 inh: 1.1

What do the screens show for `CCCOc1ccc(C(C)(O)CN2CCOCC2)cc1` (stereo not given)?
CBX7 inh: 0.98

Results for CCOc1ccc(-n2c(-c3ccc(OC)cc3)cc3c2CC(C)(C)CC3=O)cc1 ?
CBX7 inh: 0.4*

How did CCc1ccc(NC(=O)N(CCN2CCOCC2)Cc2ccc3c(c2)CCCN3CC)cc1 do in these assays?
CBX7 inh: 0.57

How did O=C(Nc1ccccc1)N1CCC(N2CCCCC2)CC1 do in these assays?
CBX7 inh: 1

How did COc1ccc(-c2nnc(NC(=O)c3ccc(S(=O)(=O)N4CC(C)OC(C)C4)cc3)o2)cc1 (stereo not given) do in these assays?
CBX7 inh: 0.53

Results for Cc1cccc(OCc2nc(C#N)c(NCc3ccc(F)cc3)o2)c1 ?
CBX7 inh: 0.87

What do the screens show for `CCc1ccccc1Nc1nc(-c2c(C)nc3ncccn23)cs1`?
CBX7 inh: 0.77

Results for C=CCn1c(SCc2cccnc2)nc2cc(C(=O)NCc3ccco3)ccc2c1=O ?
CBX7 inh: 0.86

How did CCc1nnc(NC(=O)c2ccc(S(=O)(=O)N3CCc4ccccc4C3)cc2)o1 do in these assays?
CBX7 inh: 0.63

What do the screens show for `Cc1ccc(C)c(NC(=O)Nc2cc3sccc3n2C)c1`?
CBX7 inh: 1

What do the screens show for `CC1CCN(C(=O)CSc2nnc(CNC(=O)c3c(F)cccc3Cl)o2)CC1`?
CBX7 inh: 0.87

What do the screens show for `Cc1ccc(-c2nc3cnccn3c2NC2CCCC2)cc1`?
CBX7 inh: 1.2

Results for COc1ccc(Nc2c(-c3ccccn3)nc3ccc(Cl)cn23)cc1 ?
CBX7 inh: 0.72

Results for Cc1ccc(NC(=O)Cn2c(-c3ccccc3Cl)nc3sc(C)c(C)c3c2=O)cc1F ?
CBX7 inh: 1

Results for COc1ccc(Nc2ncc(C(=O)Nc3cnc4ccccc4c3)c3ccccc23)cc1 ?
CBX7 inh: 0.9

Results for COc1ccccc1CN(C)CCc1ccccn1 ?
CBX7 inh: 1

Results for CCC1=Nc2cc(C(=O)NCCN3CCCCC3C)ccc2Sc2ccccc21 (stereo not given) ?
CBX7 inh: 1.3

Results for COc1ccc(OCc2nc(C#N)c(N3CCCC3)o2)cc1 ?
CBX7 inh: 0.86

Results for COc1ccc(CNc2ccc(-c3nc4cc(C)ccc4s3)cc2)cc1OC ?
CBX7 inh: 1.1

What do the screens show for `Cc1cccc2nc(-c3cccnc3)c(Nc3ccc(C(C)C)cc3)n12`?
CBX7 inh: 0.87

Results for CCOC(=O)c1cc(-c2nnc(-c3ccccc3C)o2)c(C)nc1C ?
CBX7 inh: 0.84

Results for O=C1CCc2cc(S(=O)(=O)N3CCC(N4CCCCC4)CC3)ccc2N1 ?
CBX7 inh: 0.91

Results for Clc1ccc(-c2csc(Nc3ccc4c(c3)OCO4)n2)cc1 ?
CBX7 inh: 0.64

Results for COc1ccccc1N1CCN(Cc2cc(Cl)c3cccnc3c2O)CC1 ?
CBX7 inh: 0.00087*

What do the screens show for `COc1ccc2[nH]c(C)c(CCNCC(C)Cc3ccc4c(c3)OCO4)c2c1` (stereo not given)?
CBX7 inh: 0.34*

How did COc1ccccc1NC(=O)CSc1nccn1-c1ccc(Cl)cc1 do in these assays?
CBX7 inh: 0.51

Results for Cc1ccc2nc(-c3c[nH]c4ccccc34)c(Nc3ccc(F)cc3)n2c1 ?
CBX7 inh: 0.97

What do the screens show for `CCOc1ccc2nc(N3CCCC(C(=O)N4CCN(Cc5ccccc5)CC4)C3)sc2c1` (stereo not given)?
CBX7 inh: 0.72

What do the screens show for `CN(C)CC(=O)Nc1c2c(nc3c1CCC3)CCCC2`?
CBX7 inh: 0.23*

What do the screens show for `CCOc1ccccc1CN(CCc1ccc2c(c1)OCO2)Cc1ccccn1`?
CBX7 inh: 0.069*

What do the screens show for `COc1ccc(C(=O)N(Cc2nc(-c3cccc(C)c3)no2)C(C)C)cc1OC`?
CBX7 inh: 0.95

What do the screens show for `Cc1ccc(Cl)c(OCC(O)Cn2cnc3cc(C)c(C)cc32)c1` (stereo not given)?
CBX7 inh: 0.72

Results for Fc1ccc(Nc2c(-c3ccccn3)nc3ccccn23)cc1 ?
CBX7 inh: 0.059*

How did CC(C)NC(=O)CCn1c(=O)[nH]c2ccsc2c1=O do in these assays?
CBX7 inh: 1.3

How did Cc1nn(C)c(C)c1S(=O)(=O)N(CC(=O)Nc1ccc(C(C)C)cc1)c1ccc(C(C)C)cc1 do in these assays?
CBX7 inh: 1.3

How did CCc1ccc(NC(=O)CSc2nccn2-c2cccc(Cl)c2)cc1 do in these assays?
CBX7 inh: 0.43*

How did CCN(CC)S(=O)(=O)c1ccc2c(c1)N(CC(=O)NCCOC)C(=O)CO2 do in these assays?
CBX7 inh: 1.1

How did COc1ccc(-c2[nH]ncc2-c2ccc(Br)cc2)c(O)c1 do in these assays?
CBX7 inh: 0.6

Results for Cc1ccc(S(=O)(=O)N2CCCC(C(=O)NC3CCCc4ccccc43)C2)cc1 (stereo not given) ?
CBX7 inh: 0.99

Results for Cc1ccn2c(NC3CCCCC3)c(-c3cccnc3)nc2c1 ?
CBX7 inh: 1.1

What do the screens show for `CCOc1ccc(S(=O)(=O)NCCc2c(C)[nH]c3ccc(F)cc23)cc1`?
CBX7 inh: 0.92

How did N#Cc1nc(COc2ccccc2)oc1NCc1ccc(F)cc1 do in these assays?
CBX7 inh: 0.88

What do the screens show for `CC(C)c1ccc(Nc2c(-c3ccccn3)nc3ccccn23)cc1`?
CBX7 inh: 0.21*
